From PubChem BioAssay (NCI) come the findings set out here.

This is part of a sample that, as a whole, favours compounds with a hit. Of some 83,000 tested, about 20% had one in any assay.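 Each cell line was grown in a 96-well plate and treated with one concentration of compound for 48 hours. Values below 10 were considered active.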 A number with no mark means an inactive call. Calls of active or inactive are those of the source.

This test has as its system HCC-2998 colon. Description: NCI-60 one-dose screen, 48 h (100 = growth as untreated, 0 = no growth, -100 = all killed). The conditions noted are these: 10 µM unless noted. The procedure:
Growth inhibition of the HCC-2998 human tumor cell line is measured as a screen for anti-cancer activity. Cells are grown in 96 well plates and exposed to the test compound for 48 hours. Compounds are tested at a single concentration, which is 10^-5 M for most compounds. The reported endpoint is percent growth (GI% or GIPRCNT), where numbers from 0 - 100% represent growth inhibition, and numbers from -100% - 0 represent cell death. For example, a value of 40 represents 60% growth inhibition. A value of 0 means no net growth occurred over the course of the experiment. A value of -40 indicates 40% of cells at the beginning of the experiment died by the end of the experiment. A value of -100 means all cells are dead at the end of the experiment.
NCI-60 Human Tumor Cell Lines Screen was performed using the standard one-dose NCI protocol, which is described in more detail at https://dtp.cancer.gov/discovery_development/nci-60/default.htm.
Compounds with GIPRCNT values below 10 were considered active. Activity score was based on GIPRCNT using the following formula: […]
Score is 0 for GIPRCNT values of 100 or above, 50 for GIPRCNT values of 0, and 100 for GIPRCNT values of -100.
`Cc1nnc(/N=C2\NC(=O)/C(=C/c3ccc(N(C)C)cc3)S2)s1`: the growth is 85.5%. As to `COc1ccc(C2C(c3ccccc3)C(=O)N2c2cc(OC)c(OC)c(OC)c2)cc1I` (stereo not given), the growth was 31.8%.

With `N#Cc1c(-c2ccc(F)cc2)nc(N/N=C/c2c[nH]c3ccccc23)nc1N1CCOCC1`, the growth was 59%. In the case of `O=C(Nc1nc2ccc(C(F)(F)F)cc2s1)c1cc(Cl)ccc1O`, the growth is 10.9%. For the molecule `COc1ccc(NC(=O)Nc2ccc(Nc3nc(C)cc(Nc4ccc(C)cc4)n3)cc2)cc1`, the growth was -74.6% (active).

Take `CCOCc1cc(C(C)(C)C)ccc1O`: the growth was 104%. Regarding `Nc1c(C(=O)Nc2ccccc2Cl)sc2nc3c(cc12)CN(Cc1ccccc1)CC3`, the growth is 96.5%. With `Cc1ccc2nc3nc4ccc[nH]c4cc3c2c1`, the growth was 63.7%. Under `CNS(=O)(=O)c1cccc(-c2ccc3c4c(n(C)c(=O)c3c2)-c2ccccc2C4=O)c1` stands 90.6%. For the molecule `COc1cc(/C=C/C(=O)c2ccc(NC(=O)CSc3nnc(-c4cc(OC)c(OC)c(OC)c4)n3-c3ccccc3)cc2)cc(OC)c1OC`, the growth is -91.8% (active). To `O=C(Nc1ccc(N=Cc2ccccc2O)cc1)NC1C=c2ccccc2=CC1` (stereo not given) belongs 100%; to `CC[C@H](Nc1ncnc2nc[nH]c12)c1nc2cccc(CC(=O)c3ccc(C(=O)NO)cc3)c2c(=O)n1-c1ccccc1`, 88.9%; to `O=c1nc(-c2ccccc2)c2cc(-c3ccc(N4CCCC4)nc3)ccc2[nH]1`, 80.5%.

Consider `C=C(C)[C@@H]1CC[C@]2(C(=O)O)CC[C@]3(C)[C@H](CC[C@@H]4[C@@]5(C)C[C@@H](CC#Cc6ccccc6)C(=O)C(C)(C)[C@@H]5CC[C@]43C)[C@@H]12`, for which the growth was 29%. As for `O=CN1N=C(c2ccc3c(c2)OCO3)CC1c1cccc(Nc2ccnc3cc(C(F)(F)F)ccc23)c1` (stereo not given), the growth is 93.6%. Regarding `CC1=C/C(=N\N=C2/C=C(C)CC(C)(C)C2)CC(C)(C)C1`, the growth was 94.5%. As for `Cc1cccc(C)c1NCc1nnc(-c2ccco2)o1`, the growth is 103%.

In the case of `C[C@]12CC[C@@H]3c4ccc(O)cc4CC[C@H]3[C@@H]1C[C@H](O)C2`, the growth is 87.6%.

With `C=C1C(=O)O[C@H]2[C@H]1CC/C(COC(=O)c1cc3ccccc3o1)=C\CC[C@@]1(C)O[C@@H]21`, the growth is 61.6%. Take `COc1cc(C2=NN(C(C)=O)C(c3cccc(Nc4ccnc5cc(C(F)(F)F)ccc45)c3)C2)cc(OC)c1OC` (stereo not given): the growth was 72.2%.

Regarding `CCOC(=O)c1c(C)nc2c(c1N)/C(=C/c1cccs1)C(=O)N2Cc1ccccc1`, the growth was 96%. Under `Cc1cnc(SCc2ccc(Cl)cc2Cl)nc1Nc1ccc(Cl)c(Cl)c1` stands 103%. Under `CCOC(=O)c1c(C)nc2c(c1N)CC(=O)N2CCc1ccccc1` stands 64.4%; under `Cc1c(Cl)cccc1NC(=O)c1sc2nc3c(cc2c1N)CCCCC3`, 55.7%. On to `C=C1C(=O)O[C@H]2[C@H]1CC/C(COC(=O)c1c[nH]c3ccccc13)=C\CC[C@@]1(C)O[C@@H]21`, for which the growth is -80.9% (active). Turning to `O=C(Nc1ccccc1)NS(=O)(=O)c1c[nH]c(=S)[nH]c1=O`, the growth is 114%.

With `c1ccc(-c2cn3ccnc3c(-c3ccc4c(c3)ncn4C3CCCCC3)n2)cc1`, the growth is 105%. Under `NC(=O)c1ccc(C2C3=C(CCCC3=O)OC3=C2C(=O)c2ccccc2C3=O)cc1` (stereo not given) stands 77.7%. Under `OCCNc1nc(NCCO)nc(Nc2ccc(C3=NN(c4cc(Cl)cc(Cl)c4)C(c4ccc(C(F)(F)F)cc4)C3)cc2)n1` (stereo not given) stands 45.1%. In the case of `CCOC(=O)/C=C1\SC(=Nc2ccc(C#N)cc2)N(CCN2C(=O)/C(=C/C(=O)OCC)SC2=Nc2ccc(C#N)cc2)C1=O`, the growth was 20.6%. In the case of `C#C[C@@]1(O)[C@@H](CO)O[C@@H](n2ccc3c(N)ncnc32)[C@@H]1O`, the growth was -44.2% (active). On to `O=S(=O)(O)c1ccc(N=NSc2ccc3ccccc3c2)cc1`, for which the growth is 97.2%. Under `CC1(C)[C@@H](O)CC[C@]2(C)[C@H]3CC[C@@H]4[C@H]5[C@H](c6cn(-c7ccccc7)nn6)CC[C@]5(CO)CC[C@@]4(C)[C@]3(C)CC[C@@H]12` stands 110%; under `Cc1cc(NC(=O)CNc2nc(Oc3ccc(F)cc3)nc(-c3ccc(F)cc3)n2)ccc1Cl`, 102%. For `CCCCC(=O)Nc1c(C(=O)Nc2ccccc2)sc2nc3c(cc12)C(OC(=O)CCCC)CCC3` (stereo not given), the growth is 101%. For `COc1cc2c(Nc3ccc(NC(=O)Nc4ccc(Cl)c(C(F)(F)F)c4)c(Cl)c3)ncnc2cc1OCCCN1CCN(C)CC1`, the growth was 20.2%. To `CCCCC1=c2c([nH]c3ccc(OC)cc23)=NC2C=CC=NC12` (stereo not given) belongs 97.1%; to `Cc1ccc(C2CC(c3ccc(Nc4nc(NCCO)nc(NCCO)n4)cc3)=NN2c2ccc(Cl)cc2)cc1` (stereo not given), 64.1%; to `Cc1c(Cl)cccc1NC(=O)c1sc2nc3c(cc2c1N)CN(Cc1ccccc1)CC3`, 82.9%. In the case of `O=c1[nH]c(-c2cccc(F)c2)cc2cc(F)ccc12`, the growth is 44.6%.
